AmpC no deterg: inhibitors of E. coli AmpC beta-lactamase without detergent. AmpC nitrocefin hydrolysis, absorbance 480 nm, 0.0001% Triton. hit rate 0.52% among 330,000. P00811. Potency, µM (titrated, usually from 57.1 µM), for the others: at the highest dose activity change, negative = inhibition, usual class: inhibitors;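 also: plate controls were no compound for no effect and no enzyme for full effect; nearly all actives have a fitted effect of over 20% in size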
Target sequence (P00811 whole entry, looked up): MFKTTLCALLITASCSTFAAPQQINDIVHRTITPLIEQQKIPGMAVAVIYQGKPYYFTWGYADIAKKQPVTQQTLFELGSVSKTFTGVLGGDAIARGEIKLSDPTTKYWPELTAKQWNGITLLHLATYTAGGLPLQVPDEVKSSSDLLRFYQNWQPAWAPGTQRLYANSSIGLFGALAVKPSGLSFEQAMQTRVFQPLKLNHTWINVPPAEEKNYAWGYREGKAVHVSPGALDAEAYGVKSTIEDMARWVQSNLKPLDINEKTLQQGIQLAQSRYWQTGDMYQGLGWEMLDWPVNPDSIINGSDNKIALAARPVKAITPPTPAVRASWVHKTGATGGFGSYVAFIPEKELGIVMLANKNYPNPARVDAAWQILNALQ
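AmpC (5.3 nM in the dispensed reagent) in 20 mM phosphate pH 7.0 with 0.01% (detergent screen) or 0.0001% Triton X-100 was preincubated with compounds for 15 min at room temperature. Nitrocefin was then added from an 800 uM solution, and hydrolysis was followed at 480 nm.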
Pf growth 48h: inhibits P. falciparum growth in the first generation, 48 h; P. falciparum luciferase growth in erythrocytes, 48 h; hit rate 5.9% among 310,000; Potency, µM (doses to about 28.7 µM), inactives show at the highest dose activity change, negative = inhibition, most hits filed as inhibitors; AID 504832; also: % is scaled to controls: 0 for no effect and ±100 for the full control effect
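First compound was added to culture medium, then infected red cells at 0.1% parasitemia and 2% hematocrit (final). After incubation at 37 C under 5% CO2, luciferase detection reagent was dispensed and light output recorded.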
Sm TGR inh: blocks Schistosoma mansoni thioredoxin glutathione reductase; Potency, µM (top dose mostly 114 µM), for inactives: top-dose activity change, negative = inhibition, actives largely listed as inhibitors; AID 485364; hit rate 3% among 360,000; purified TGR, DTNB reduction, TNB absorbance 405 nm; also: % is scaled to controls: 0 for no effect and ±100 for the full control effect; nearly all actives have a fitted effect of over 60% in size
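TGR 20 nM + NADPH 100 uM (dispensed conc.), cpd preinc 15 min RT; start with NADPH (500 uM addition) then DTNB (15 mM addition). Kinetic TNB absorbance, 405 nm filter. Four-parameter Hill fit across titration.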
Pf growth 96h: inhibits malaria parasite growth, 96 h. P. falciparum luciferase reporter growth, 96 h. AID 504834. Potency, µM (doses to about 28.7 µM), without a hit: top-dose activity change, negative = inhibition, actives largely listed as inhibitors. hit rate 6.9% among 320,000; also: % is scaled to controls: 0 for no effect and ±100 for the full control effect
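96 h incubation, 37 C, 5% CO2, of luciferase-reporter P. falciparum-infected RBCs (2% hematocrit, 0.05% parasitemia final) with test compounds; endpoint luminescence.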
AmpC detergent: AmpC beta-lactamase inhibition with detergent present | P00811 | AmpC hydrolysis of nitrocefin, absorbance 480 nm, 0.01% Triton | Potency, µM (top dose mostly 114 µM), without a hit: at the highest dose activity change, negative = inhibition, most hits filed as inhibitors | hit rate 0.041% among 370,000 | AID 485294;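 also: 0% = no-compound wells and -100% = no-enzyme wells; nearly all actives have a fitted effect of over 25% in size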
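AmpC (5.3 nM in the dispensed reagent) in 20 mM phosphate pH 7.0 with 0.01% (detergent screen) or 0.0001% Triton X-100 was preincubated with compounds for 15 min at room temperature. Nitrocefin was then added from an 800 uM solution, and hydrolysis was followed at 480 nm.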
SARS PLP yeast: SARS-CoV PLP inhibition in yeast; S. cerevisiae expressing SARS-CoV PLpro, growth rescue; Potency, µM (top dose mostly 32.9 µM), for inactives: top-dose activity, positive = growth rescue, most hits filed as activators; hit rate 0.19% among 330,000; calls by dose curve; also: 0% is about no effect; nearly all actives have a fitted effect of over 55% in size
* hit, by the source's call; ? = inconclusive; . = no result shown; ! = not active in a repeat; [ ] = remark or other dose. In the library only some 12% were active in any assay of this set; here they are far more common. Unless noted, calls follow the shape of the dose curve; as a rule, active = well fitted curve in the direction sought with a large enough effect; inconclusive = small, poorly fitted or top-dose-only effect, or another doubt; inactive = no such curve, though single readings can be large; an effect the other way counts as inactive or inconclusive. Potency is read from the fitted curve at half-maximal effect.

SMILES	AmpC no deterg	Pf growth 48h	Sm TGR inh	Pf growth 96h	AmpC detergent	SARS PLP yeast
O=C(NC(=S)Nc1ccccc1Br)c1cccnc1	-4%	-3%	18µM*	0%	-11%	0%
CCOC(=O)Cc1csc(NC(=O)Nc2cccc(Cl)c2)n1	20µM*	12%	-9%	-27%	-2%	13%
CCOC(=O)c1sc2ccccc2c1OC(=O)c1ccc(C)cc1	-22%	13%	9%	0%	0%	-7%
O=C(N/N=C/c1ccccc1O)C1SCCCS1	-31%	?	1%	?	-11%	4%
O=C(CCNS(=O)(=O)c1cccc2nsnc12)N1CCc2ccccc21	-15%	.	-3%	0%	-6%	3%
CCOc1ccc(CC2C(=O)NC(=O)N(c3ccc(CC)cc3)C2=O)cc1 (centres undefined)	-13%	-8%	-25%	.	3%	1%
Cc1ccc(-n2ncc(C(=O)NCCCN3CCCCC3)c2C2CCN(C(=O)OC(C)(C)C)CC2)c(C)c1	.	.	4%	.	21%	.
Cc1cc(C)cc(NC(=S)NC2CC3CCCC(C2)N3C2CCCC2)c1 (centres undefined)	1%	?	13µM*	-6%	7%	0%
COc1ccc(C2CC(=O)c3c([nH]c(C(=O)OCc4ccccc4)c3C)C2)cc1 (centres undefined)	.	.	6%	.	12%	.
O=C(NCC(c1ccco1)S(=O)(=O)c1cccs1)c1ccc(C(F)(F)F)cc1 (centres undefined)	.	.	4.5µM*	.	13%	.
CC(=O)Nc1ccc(NC(=O)/C=C/c2ccc3c(c2)OCO3)cc1	-17%	20%	-19%	68%	-5%	0%
O=C(/C=C/c1ccccc1)N1CCN(c2ccc([N+](=O)[O-])c(N3CCOCC3)c2)CC1	88%	?	2%	10µM*	-12%	-15%
COCCNC(=O)c1cccc(S(=O)(=O)N2CC3(C)CC2CC(C)(C)C3)c1 (centres undefined)	52%	-7%	79µM*	?	-5%	1%
FC(F)(F)c1cc(-c2ccco2)nc(NCc2cccnc2)n1	46%	12µM*	45µM*	?	3%	-2%
O=C1N(Cc2cccnc2)C[C@@H]2C[C@@H](c3ccc(-c4ccccc4)cc3)N3CCC[C@@]123	164%	12µM*	0%	?	5%	1%
COc1ccc(NC(=O)c2ccc(Br)o2)cc1	20%	198%	1%	130%	7%	-5%
COC(=O)c1cccc(C23CC4(C2)[C@H](CN(Cc2cccnc2)[C@@H]4c2ccccc2)C3c2ccc(Cl)nc2)c1 (some centres undefined)	75%	13µM*	0%	12µM*	-5%	-3%
O=C(N/N=C/c1ccncc1)c1ccccc1OCc1ccc(Br)cc1	2%	-62%	-7%	1.9µM*	-14%	-32%
COc1ccc(C2C(=O)N(C3CCCCCC3)CC(=O)N2Cc2ccc(C)cc2)cc1 (centres undefined)	.	.	16%	.	8%	.
O=C(Nc1cccc(F)c1F)C1CCN(c2ncccn2)CC1	.	.	-5%	.	18%	.
O=C(Cn1ccc2cc(S(=O)(=O)N3CCCCC3)ccc21)NCc1ccccc1Cl	.	.	6%	.	8%	.
O=C(CCS(=O)(=O)c1ccccc1)N(Cc1cccnc1)c1nc2ccc(Cl)cc2s1	.	.	1.1µM*	.	3%	.
CN1C(=O)C(=Cc2ccccc2OCCOc2ccc([N+](=O)[O-])cc2)C(=O)N(C)C1=O	-25%	4%	-16%	12µM*	8%	-7%
CN(C)c1ccc(CN(C(=O)c2ccccc2Br)C2CCS(=O)(=O)C2)cc1 (centres undefined)	26%	-13%	-23%	13µM*	-7%	2%
O=C(NCc1ccc(Cl)cc1)c1ccc(CNc2c(N3CCCC3)c(=O)c2=O)cc1	-23%	-16%	4%	?	0%	-1%
SMILES	AmpC no deterg	Pf growth 48h	Sm TGR inh	Pf growth 96h	AmpC detergent	SARS PLP yeast
CCOC(=O)C1=C(Nc2ccccc2)CC(C)(O)C(C(=O)OCC)C1c1ccc(Cl)cc1 (centres undefined)	-5%	?	2%	12µM*	-1%	-1%
Cc1ncc(CO)c(/C=N/Nc2ccc(C(F)(F)F)cn2)c1O	36%	?	4%	2.3µM*	0%	7%
COc1ccc(C(C(=O)NC2CCCC2)N(Cc2cccnc2)C(=O)c2snc(C(N)=O)c2N)cc1 (centres undefined)	-7%	12µM*	-5%	13µM*	1%	1%
COc1cc(NC(=O)Cn2ccsc2=N)c(C)cc1[N+](=O)[O-]	-47%	-21%	-33%	?	-7%	1%
COc1ccccc1CN1C[C@@H]2C[C@@H](C3=Cc4cccc(OC)c4OC3)N3CCC[C@@]23C1=O	156%	4.7µM*	-30%	15%	-7%	1%
O=C(COc1c(Br)cc(Br)cc1Br)N/N=C/c1ccco1	-22%	-10%	?	?	-15%	-3%
CCCn1c2ccccc2c2nc3ccccc3nc21	32%	?	11%	.	?	-4%
Cc1ccc(Cn2c(SCCN3CCCCC3)nc3c2c(=O)[nH]c(=O)n3C)cc1	-31%	-14%	1%	3.7µM*	-6%	8%
CCc1ccc(OCC(=O)Nc2cc(-c3ccc(C)cc3)no2)cc1	.	.	-4%	.	19%	.
CCC(=O)Nc1ccc(C)cc1-c1nc2ccccc2n(CC(=O)c2ccc(C)cc2)c1=O	.	.	-2%	.	33%	.
COc1cccc(NC(=O)CSC2=C(C#N)C(c3ccco3)C3=C(CCCC3=O)N2)c1 (centres undefined)	-52%	-21%	-34%	134%	-8%	-3%
CCn1nc(/C=C/c2ccccc2)nc2c(=O)n(C)c(=O)nc1-2	-27%	-3%	-35%	12µM*	-6%	0%
O=C1CC(N2CCSCC2)C(=O)N1c1ccccc1 (centres undefined)	-10%	6%	.	?	8%	-5%
COc1ccc(-c2noc(-c3ccccc3C(=O)Nc3cccnc3)n2)cc1OC	76%	10µM*	-6%	.	4%	0%
COc1cc(NC(=O)COC(=O)CCc2cc(OC)c(OC)c(OC)c2)cc(OC)c1	-1%	7%	-11%	3%	0%	-1%
Cc1ccccc1NS(=O)(=O)c1ccc(C(=O)N2CCCCCC2)cc1	10%	-8%	-1%	15%	?	1%
CC1Cc2ccccc2N1S(=O)(=O)c1cnc[nH]1 (centres undefined)	-23%	-21%	10%	?	?	2%
CC1(C)CC(NC(=S)NC2CC2)CC(C)(C)N1	-17%	1%	25%	?	-1%	0%
